According to publication PMC5540273 (PLoS ONE, 2017):

Assays:
Conditions in all cases: concentration: 1 μM, replicates: in singlicate; n = 1
WNK4 = tested on: WNK4
YANK1 = tested on: T1, YANK1
T1 construct: gene STK32A

YANK2 = tested on: T2, YANK2
T2 construct: gene STK32B

YANK3 = tested on: T3, YANK3
T3 construct: gene STK32C

YES = tested on: T4, YES
T4 construct: gene YES1

YSK1 = tested on: T5, YSK1
T5 construct: gene STK25

YSK4 = tested on: T6, YSK4
T6 construct: gene MAP3K19

ZAK = tested on: ZAK
ZAP70 = tested on: ZAP70
p38-alpha = tested on: T7, p38-alpha
T7 construct: gene MAPK14
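Note: KINOMEscan kinase panel screen.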

Row | Compound | %Inh (WNK4) [%] | %Inh (YANK1) [%] | %Inh (YANK2) [%] | %Inh (YANK3) [%] | %Inh (YES) [%] | %Inh (YSK1) [%] | %Inh (YSK4) [%] | %Inh (ZAK) [%] | %Inh (ZAP70) [%] | %Inh (p38-alpha) [%]
1 | O=C(NCCCN1CCCC1=O)c1cnc(NCc2cc(Cl)ccc2Cl)nc1NC1CCNCC1 | 0 | 1 | 0 | 0 | 0 | 5 | 54 | 0 | 0 | 0
2 | Cc1ccc(C)c(NC(=O)NCCNc2ccnc(Nc3ccc(F)cc3)n2)c1 [GSK1379878] | 23 | 0 | 0 | 0 | 0 | 0 | 0 | 34 | 0 | 6
3 | COc1ccc(Nc2nccc(N3CCC(NC(=O)c4cccc(NC(C)=O)c4)C3)n2)cc1 (centres unmarked) [GSK1379732] | 100 | 22 | 0 | 20 | 0 | 11 | 5 | 10 | 0 | 30
4 | C[C@@H]1CCN(C(=O)CO)C[C@@H]1N(C)c1ncnc2[nH]ccc12 | 0 | 19 | 0 | 0 | 0 | 0 | 7 | 7 | 0 | 5
5 | CN1c2ccc(-c3ccc(C(=O)NCCO)cc3)cc2-c2[nH]ncc2S1(=O)=O | 0 | 0 | 0 | 0 | 12 | 13 | 8 | 20 | 0 | 0
6 | COc1ccc(-c2oc3ncnc(N)c3c2-c2ccc(OC)cc2)cc1 [SB-589132] | 55 | 19 | 12 | 21 | 44 | 6 | 57 | 9 | 0 | 7
7 | Cc1cccc(-c2nc(Nc3ccc4[nH]nnc4c3)c3ccccc3n2)n1 [GW867587] | 0 | 0 | 0 | 1 | 0 | 0 | 0 | 0 | 0 | 0
8 | C[C@H]1CC[C@@H](C(=O)Nc2ccccc2)CN1c1cc(-c2ccc3c(N)n[nH]c3c2)nc(N)n1 [GSK2283293] | 28 | 13 | 0 | 4 | 10 | 0 | 16 | 2 | 0 | 0
